# Data from the supplement of paper PMC8728848.
# Shown is part of a subset that was picked to be rich in the strongest signals.
# How the values were obtained:
# Test in all cases: glycan array binding signal (z-score within array); higher = stronger binding
# Conditions in all cases: glycan notation: IUPAC condensed, linker removed
# [1] = biological target: Fuc(a1-2)Gal(b1-4)Glc6S
# Procedure, shortened: (§1)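 Negative Z-scores can be read as non-binding. The Z-score is calculated within each array and then averaged across arrays of one protein sequence at different concentrations or buffers and across linkers. Arrays, 3228 in all, were curated from the Consortium for Functional Glycomics database and kept only where the protein sequence was available.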
# [2] = biological target: Fuc(a1-2)[Gal(a1-3)]Gal(b1-4)GlcNAc
# Procedure, shortened: as §1
# [3] = biological target: Fuc(a1-3)[Gal3S(b1-4)]Glc
# Procedure, shortened: as §1
# [4] = biological target: Gal(b1-3)GalNAc(b1-3)Gal(b1-4)Glc
# Procedure, shortened: as §1
# [5] = biological target: Gal(b1-3)[Neu5Ac(a2-6)]GalNAc
# Procedure, shortened: as §1
# [6] = biological target: Gal3S(b1-4)Glc6S
# Procedure, shortened: as §1
# [7] = biological target: Gal3S(b1-4)GlcNAc6S
# Procedure, shortened: as §1
# [8] = biological target: Gal3S6S(b1-4)GlcNAc6S
# Procedure, shortened: as §1
# [9] = biological target: Gal4S6S(b1-4)GlcNAc
# Procedure, shortened: as §1
# [10] = biological target: Gal6S(b1-4)Glc6S
# Procedure, shortened: as §1
# [11] = biological target: GlcA(b1-6)Gal
# Procedure, shortened: as §1
# [12] = biological target: GlcNAc(b1-3)Gal(b1-3)GalNAc
# Procedure, shortened: as §1
# [13] = biological target: GlcNAc(b1-3)[GlcNAc(b1-6)]Gal(b1-4)GlcNAc
# Procedure, shortened: as §1
# [14] = biological target: GlcNAc(b1-3)[GlcNAc(b1-6)]GlcNAc
# Procedure, shortened: as §1
# [15] = biological target: GlcNAc(b1-4)Gal(b1-4)GlcNAc
# Procedure, shortened: as §1
# [16] = biological target: Man(a1-3)[Man(a1-6)]Man
# Procedure, shortened: as §1
# [17] = biological target: Man(a1-3)[Man(a1-6)]Man(a1-6)[Man(a1-3)]Man(b1-4)GlcNAc(b1-4)GlcNAc
# Procedure, shortened: as §1
# [18] = biological target: Neu5Ac(a2-3)Gal(b1-3)GalNAc
# Procedure, shortened: as §1
# [19] = biological target: Neu5Ac(a2-3)Gal6S(b1-4)GlcNAc
# Procedure, shortened: as §1
# [20] = biological target: Neu5Gc(a2-3)Gal(b1-4)[Fuc(a1-4)]GlcNAc
# Procedure, shortened: as §1
binder,measurement,setting,value
"Annexin-A1 (Mus musculus), P10107 (protein) MAMVSEFLKQARFLENQEQEYVQAVKSYKGGPGSAVSPYPSFNVSSDVAALHKAIMVKGVDEATIIDILTKRTNAQRQQIKAAYLQENGKPLDEVLRKALTGHLEEVVLAMLKTPAQFDADELRGAMKGLGTDEDTLIEILTTRSNEQIREINRVYREELKRDLAKDITSDTSGDFRKALLALAKGDRCQDLSVNQDLADTDARALYEAGERRKGTDVNVFTTILTSRSFPHLRRVFQNYGKYSQHDMNKALDLELKGDIEKCLTTIVKCATSTPAFFAEKLYEAMKGAGTRHKALIRIMVSRSEIDMNEIKVFYQKKYGISLCQAILDETKGDYEKILVALCGGN",glycan array binding signal (z-score),[1],1.79
same,glycan array binding signal (z-score),[2],-0.684
same,glycan array binding signal (z-score),[3],-0.177
same,glycan array binding signal (z-score),[4],-0.151
same,glycan array binding signal (z-score),[5],-0.343
same,glycan array binding signal (z-score),[6],3.21
same,glycan array binding signal (z-score),[7],1.83
same,glycan array binding signal (z-score),[8],7.38
same,glycan array binding signal (z-score),[9],1.13
same,glycan array binding signal (z-score),[10],3.55
same,glycan array binding signal (z-score),[11],0.482
same,glycan array binding signal (z-score),[12],-0.049
same,glycan array binding signal (z-score),[13],-0.758
same,glycan array binding signal (z-score),[14],-0.452
same,glycan array binding signal (z-score),[15],-0.318
same,glycan array binding signal (z-score),[16],-0.165
same,glycan array binding signal (z-score),[17],-0.176
same,glycan array binding signal (z-score),[18],-0.573
same,glycan array binding signal (z-score),[19],-0.076
same,glycan array binding signal (z-score),[20],-0.436
